The record followed here is the supplement of paper PMC10849652.

The full data set covers some 7,900 targets. This sample favours those with a hit. About 0.6% of all pairs of compound and target were hits.

Chain of UniProt P68402 (P68402 whole entry, looked up): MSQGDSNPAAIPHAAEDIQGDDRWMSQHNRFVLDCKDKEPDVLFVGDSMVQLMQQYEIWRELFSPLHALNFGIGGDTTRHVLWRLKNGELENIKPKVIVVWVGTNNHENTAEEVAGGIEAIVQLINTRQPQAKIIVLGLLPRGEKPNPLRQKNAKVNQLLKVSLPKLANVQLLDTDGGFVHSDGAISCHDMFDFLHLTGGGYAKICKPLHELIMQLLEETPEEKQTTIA
Chain of UniProt Q8N4C8 (Q8N4C8 whole entry, looked up): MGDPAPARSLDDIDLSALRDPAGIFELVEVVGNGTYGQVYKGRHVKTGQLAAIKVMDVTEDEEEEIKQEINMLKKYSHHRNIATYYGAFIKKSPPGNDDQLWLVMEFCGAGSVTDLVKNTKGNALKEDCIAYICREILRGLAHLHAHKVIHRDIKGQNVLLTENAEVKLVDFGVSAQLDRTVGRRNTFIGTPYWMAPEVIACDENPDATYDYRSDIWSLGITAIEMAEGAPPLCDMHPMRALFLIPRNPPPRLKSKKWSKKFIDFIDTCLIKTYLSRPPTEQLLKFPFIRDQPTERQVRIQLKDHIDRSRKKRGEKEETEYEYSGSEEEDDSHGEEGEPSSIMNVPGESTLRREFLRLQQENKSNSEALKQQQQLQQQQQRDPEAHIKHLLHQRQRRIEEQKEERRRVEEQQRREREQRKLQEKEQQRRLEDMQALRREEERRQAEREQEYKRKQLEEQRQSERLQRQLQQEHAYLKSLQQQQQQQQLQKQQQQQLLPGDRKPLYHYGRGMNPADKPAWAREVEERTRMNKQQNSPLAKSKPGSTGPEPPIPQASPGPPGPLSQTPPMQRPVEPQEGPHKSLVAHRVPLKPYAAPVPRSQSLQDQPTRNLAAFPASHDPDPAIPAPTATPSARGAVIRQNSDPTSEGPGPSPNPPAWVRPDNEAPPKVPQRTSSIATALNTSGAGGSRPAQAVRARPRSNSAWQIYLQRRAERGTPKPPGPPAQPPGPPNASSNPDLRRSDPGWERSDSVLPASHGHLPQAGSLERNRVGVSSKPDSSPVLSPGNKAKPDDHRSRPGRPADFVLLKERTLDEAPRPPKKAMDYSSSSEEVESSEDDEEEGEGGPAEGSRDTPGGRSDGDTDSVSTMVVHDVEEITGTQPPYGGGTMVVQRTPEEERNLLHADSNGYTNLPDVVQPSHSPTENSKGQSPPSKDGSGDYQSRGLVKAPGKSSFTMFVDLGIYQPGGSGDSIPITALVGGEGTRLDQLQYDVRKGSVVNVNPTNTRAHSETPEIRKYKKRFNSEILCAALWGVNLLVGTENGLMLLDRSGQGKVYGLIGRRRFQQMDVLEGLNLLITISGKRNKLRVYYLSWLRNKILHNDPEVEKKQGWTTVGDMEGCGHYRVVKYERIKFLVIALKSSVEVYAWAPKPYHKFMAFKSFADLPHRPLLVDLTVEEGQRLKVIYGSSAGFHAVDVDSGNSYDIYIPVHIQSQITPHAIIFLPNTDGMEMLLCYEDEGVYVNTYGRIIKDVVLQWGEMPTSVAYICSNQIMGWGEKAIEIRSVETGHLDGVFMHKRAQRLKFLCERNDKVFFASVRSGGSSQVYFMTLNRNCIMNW
Chain of UniProt O15118 (O15118 whole entry, looked up): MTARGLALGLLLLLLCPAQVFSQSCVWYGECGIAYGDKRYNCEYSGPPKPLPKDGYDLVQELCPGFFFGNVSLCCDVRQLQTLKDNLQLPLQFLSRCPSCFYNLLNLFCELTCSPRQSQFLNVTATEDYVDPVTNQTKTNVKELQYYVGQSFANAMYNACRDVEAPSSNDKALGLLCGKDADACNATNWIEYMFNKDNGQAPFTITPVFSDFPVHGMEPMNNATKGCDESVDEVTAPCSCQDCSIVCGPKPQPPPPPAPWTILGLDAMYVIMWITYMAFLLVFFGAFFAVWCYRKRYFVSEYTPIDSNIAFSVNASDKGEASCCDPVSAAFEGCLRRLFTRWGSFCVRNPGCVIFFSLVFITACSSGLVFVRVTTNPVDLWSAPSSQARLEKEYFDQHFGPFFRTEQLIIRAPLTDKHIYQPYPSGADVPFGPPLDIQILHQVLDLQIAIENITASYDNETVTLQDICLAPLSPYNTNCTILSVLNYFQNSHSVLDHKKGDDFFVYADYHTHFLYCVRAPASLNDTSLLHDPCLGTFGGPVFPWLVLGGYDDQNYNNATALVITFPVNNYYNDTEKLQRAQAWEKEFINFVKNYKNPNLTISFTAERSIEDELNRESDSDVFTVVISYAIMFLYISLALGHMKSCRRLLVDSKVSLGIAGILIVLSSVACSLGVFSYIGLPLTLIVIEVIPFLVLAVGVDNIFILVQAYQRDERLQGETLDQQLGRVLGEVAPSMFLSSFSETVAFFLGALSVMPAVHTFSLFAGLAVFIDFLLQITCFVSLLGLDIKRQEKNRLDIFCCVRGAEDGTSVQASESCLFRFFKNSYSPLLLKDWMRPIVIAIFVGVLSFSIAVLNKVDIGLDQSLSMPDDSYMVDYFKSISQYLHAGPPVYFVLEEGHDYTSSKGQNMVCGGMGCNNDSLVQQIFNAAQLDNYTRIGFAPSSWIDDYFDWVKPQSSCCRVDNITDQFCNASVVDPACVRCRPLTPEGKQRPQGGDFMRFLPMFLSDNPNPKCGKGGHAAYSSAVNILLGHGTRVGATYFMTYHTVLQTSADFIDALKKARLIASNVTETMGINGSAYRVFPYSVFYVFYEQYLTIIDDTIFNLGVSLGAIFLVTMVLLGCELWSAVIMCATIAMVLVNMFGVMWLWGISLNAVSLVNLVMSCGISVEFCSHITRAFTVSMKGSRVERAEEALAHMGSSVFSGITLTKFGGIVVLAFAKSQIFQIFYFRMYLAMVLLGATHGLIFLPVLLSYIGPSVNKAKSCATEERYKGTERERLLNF
Chain of UniProt Q9Y2X3 (Q9Y2X3 whole entry, looked up): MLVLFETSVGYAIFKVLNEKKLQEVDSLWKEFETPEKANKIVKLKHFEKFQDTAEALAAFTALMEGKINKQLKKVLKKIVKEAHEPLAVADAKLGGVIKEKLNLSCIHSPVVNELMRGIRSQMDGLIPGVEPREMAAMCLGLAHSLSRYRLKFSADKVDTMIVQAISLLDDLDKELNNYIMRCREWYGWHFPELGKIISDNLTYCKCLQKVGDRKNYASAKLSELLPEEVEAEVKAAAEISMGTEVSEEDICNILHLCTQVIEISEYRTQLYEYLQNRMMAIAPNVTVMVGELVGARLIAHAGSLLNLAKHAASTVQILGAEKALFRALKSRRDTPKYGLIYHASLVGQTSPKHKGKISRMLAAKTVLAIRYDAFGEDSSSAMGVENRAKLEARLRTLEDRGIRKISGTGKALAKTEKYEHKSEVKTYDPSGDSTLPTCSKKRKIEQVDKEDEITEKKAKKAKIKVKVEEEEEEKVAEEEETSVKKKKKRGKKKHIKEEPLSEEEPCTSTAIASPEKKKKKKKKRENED
Chain of UniProt Q8N6M0 (Q8N6M0 whole entry, looked up): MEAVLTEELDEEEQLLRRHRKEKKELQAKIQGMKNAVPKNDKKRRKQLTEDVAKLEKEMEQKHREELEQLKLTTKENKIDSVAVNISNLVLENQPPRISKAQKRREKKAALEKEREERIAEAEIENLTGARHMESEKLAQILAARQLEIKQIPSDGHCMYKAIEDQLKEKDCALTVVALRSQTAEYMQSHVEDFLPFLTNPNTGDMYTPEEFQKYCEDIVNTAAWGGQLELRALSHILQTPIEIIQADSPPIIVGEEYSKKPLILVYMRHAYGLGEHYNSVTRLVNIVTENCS
Chain of UniProt P49116 (P49116 whole entry, looked up): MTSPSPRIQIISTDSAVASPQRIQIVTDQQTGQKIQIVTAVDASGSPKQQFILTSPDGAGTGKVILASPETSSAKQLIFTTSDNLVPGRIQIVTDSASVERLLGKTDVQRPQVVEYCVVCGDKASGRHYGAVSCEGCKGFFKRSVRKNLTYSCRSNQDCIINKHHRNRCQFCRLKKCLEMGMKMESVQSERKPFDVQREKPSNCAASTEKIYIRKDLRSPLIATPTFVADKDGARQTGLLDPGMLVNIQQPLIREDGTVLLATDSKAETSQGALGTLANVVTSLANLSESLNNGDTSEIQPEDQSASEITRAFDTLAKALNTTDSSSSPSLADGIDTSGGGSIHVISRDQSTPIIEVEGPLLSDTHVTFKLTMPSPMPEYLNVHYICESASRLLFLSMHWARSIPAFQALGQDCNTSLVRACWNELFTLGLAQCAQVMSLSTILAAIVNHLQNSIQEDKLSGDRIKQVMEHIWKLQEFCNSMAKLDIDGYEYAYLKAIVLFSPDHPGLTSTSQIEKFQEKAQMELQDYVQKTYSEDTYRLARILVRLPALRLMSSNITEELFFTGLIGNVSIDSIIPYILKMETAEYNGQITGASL
Chain of UniProt Q9BUK6 (Q9BUK6 whole entry, looked up): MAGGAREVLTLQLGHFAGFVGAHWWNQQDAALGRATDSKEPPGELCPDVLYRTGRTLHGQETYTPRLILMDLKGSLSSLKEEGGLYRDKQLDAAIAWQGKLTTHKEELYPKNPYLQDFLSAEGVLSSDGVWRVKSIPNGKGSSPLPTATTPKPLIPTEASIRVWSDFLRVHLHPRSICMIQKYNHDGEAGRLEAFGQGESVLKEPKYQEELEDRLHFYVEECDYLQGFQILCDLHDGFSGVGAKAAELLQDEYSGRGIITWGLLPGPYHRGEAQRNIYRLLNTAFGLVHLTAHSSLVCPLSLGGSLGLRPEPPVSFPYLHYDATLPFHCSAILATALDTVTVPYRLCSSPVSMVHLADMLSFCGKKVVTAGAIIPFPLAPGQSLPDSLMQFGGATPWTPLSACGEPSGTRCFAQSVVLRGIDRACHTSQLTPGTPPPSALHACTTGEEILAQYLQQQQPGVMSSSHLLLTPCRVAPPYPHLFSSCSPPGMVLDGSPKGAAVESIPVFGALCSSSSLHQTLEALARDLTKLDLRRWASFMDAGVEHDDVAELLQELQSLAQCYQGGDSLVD
Chain of UniProt P17568 (P17568 whole entry, looked up): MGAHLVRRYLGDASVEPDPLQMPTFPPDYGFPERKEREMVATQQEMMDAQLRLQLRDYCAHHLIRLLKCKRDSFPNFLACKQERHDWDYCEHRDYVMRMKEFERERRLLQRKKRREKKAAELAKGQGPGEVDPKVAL

Compound in the first test: CCCCN(Cc1ccc(C(=O)NO)cc1)C(=O)Nc1ccccc1 [Nexturastat A]
Put plainly: log2 fold change, soluble protein after heating vs DMSO (PISA); higher = thermal stabilisation; K562 cells, 10 uM, 30 min; active = over 0.2 and 3.5 SD of the protein, either way, in both replicates (recomputed). The method, boiled down:
(§1)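 Soluble protein was defined as the supernatant after 21,000xg for 90 min. It came from K562 cells at 2×10^6 cells/mL given 10 μM compound for 30 min, heated in aliquots for 3 min across 48°C-58°C, pooled, and extracted in PBS with 0.5% NP-40 at 4°C, and was quantified by TMTpro 16plex LC-MS/MS with equalised channel sums. Thermal stability against control samples, from duplicates, is reported as log2 fold change.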
Regarding MORF4L2 (UniProt Q15014), the log2 fold change was 0.129 (inactive).

MRPL46 (UniProt Q9H2W6): the log2 fold change is 0.076 (inactive).

Consider NCKAP1 isoform 2 (UniProt Q9Y2A7), for which the log2 fold change is 0.02 (inactive).

With MSTO1 (UniProt Q9BUK6), the log2 fold change is -0.118 (inactive).

On to MSH3 (UniProt P20585), for which the log2 fold change is -0.015 (inactive).

Consider NANS (UniProt Q9NR45), for which the log2 fold change was -0.196 (inactive).

In the case of OSTC (UniProt Q9NRP0), the log2 fold change is -0.114 (inactive).

With NCOR1 (UniProt O75376), the log2 fold change was -0.079 (inactive).

Take MRPS21 (UniProt P82921): the log2 fold change is 0.093 (inactive).

For the target NISCH (UniProt Q9Y2I1), the log2 fold change is 0.094 (inactive).

With NUP85 (UniProt Q9BW27), the log2 fold change is -0.041 (inactive).

With MPHOSPH10 (UniProt O00566), the log2 fold change was 0.098 (inactive).

Consider NOP58 (UniProt Q9Y2X3), for which the log2 fold change is 0.161 (inactive).

Take MRPS26 (UniProt Q9BYN8): the log2 fold change is 0.075 (inactive).

Take MRPS24 (UniProt Q96EL2): the log2 fold change was 0.095 (inactive).

Turning to MON1B (UniProt Q7L1V2), the log2 fold change is -0.058 (inactive).

With OSBP (UniProt P22059), the log2 fold change is -0.073 (inactive).

As to MINK1 (UniProt Q8N4C8), the log2 fold change was -0.007 (inactive).

Regarding MRPS9 (UniProt P82933), the log2 fold change is 0.057 (inactive).

Consider NR2C2 isoform 2 (UniProt P49116), for which the log2 fold change was -0.23 (active).

Consider NUP107 (UniProt P57740), for which the log2 fold change is 0.17 (inactive).

For the target PAFAH1B2 (UniProt P68402), the log2 fold change is -0.157 (inactive).

As for MXRA7 (UniProt P84157), the log2 fold change was -0.002 (inactive).

As for NOP53 (UniProt Q9NZM5), the log2 fold change was 0.264 (inactive).

With MRPS25 (UniProt P82663), the log2 fold change is 0.012 (inactive).

Turning to MND1 (UniProt Q9BWT6), the log2 fold change is -0.043 (inactive).

Take OTUD6B (UniProt Q8N6M0): the log2 fold change is 0.044 (inactive).

Consider NDUFB8 (UniProt O95169), for which the log2 fold change is 0.045 (inactive).

OXSR1 (UniProt O95747): the log2 fold change was -0.021 (inactive).

As for NOL7 (UniProt Q9UMY1), the log2 fold change is 0.214 (inactive).

With MRPL34 (UniProt Q9BQ48), the log2 fold change is 0.259 (inactive).

Turning to MT-ATP6 (UniProt P00846), the log2 fold change is -0.133 (inactive).

As for MRPS35 (UniProt P82673), the log2 fold change was 0.167 (inactive).

For NECTIN2 (UniProt Q92692), the log2 fold change is -0.117 (inactive).

Take NAA38 isoform 2 (UniProt Q9BRA0): the log2 fold change was 0.052 (inactive).

In the case of NPC1 (UniProt O15118), the log2 fold change is -0.041 (inactive).

NOSIP (UniProt Q9Y314): the log2 fold change is 0.149 (inactive).

For NDUFB7 (UniProt P17568), the log2 fold change was 0.023 (inactive).

On to PACS1 (UniProt Q6VY07), for which the log2 fold change is 0.023 (inactive).

Compound in a further test: CCCS(=O)(=O)Nc1ccc(F)c(C(=O)c2c[nH]c3ncc(-c4ccc(Cl)cc4)cc23)c1F [vemurafenib]
The description is as above. The method, boiled down:
as §1
As to MORF4L2 (UniProt Q15014), the log2 fold change was 0.009 (inactive).

On to MRPL46 (UniProt Q9H2W6), for which the log2 fold change was -0.061 (inactive).

Consider NCKAP1 isoform 2 (UniProt Q9Y2A7), for which the log2 fold change is 0.036 (inactive).

On to MSTO1 (UniProt Q9BUK6), for which the log2 fold change was 0.052 (inactive).

As for MSH3 (UniProt P20585), the log2 fold change was 0.019 (inactive).

For NANS (UniProt Q9NR45), the log2 fold change was -0.001 (inactive).

As to OSTC (UniProt Q9NRP0), the log2 fold change is -0.115 (inactive).

Turning to NCOR1 (UniProt O75376), the log2 fold change was 0.01 (inactive).

Consider MRPS21 (UniProt P82921), for which the log2 fold change was 0.079 (inactive).

Take NISCH (UniProt Q9Y2I1): the log2 fold change was 0.055 (inactive).

Regarding NUP85 (UniProt Q9BW27), the log2 fold change is 0.01 (inactive).

Regarding MPHOSPH10 (UniProt O00566), the log2 fold change was -0.041 (inactive).

Take NOP58 (UniProt Q9Y2X3): the log2 fold change is 0.046 (inactive).

Regarding MRPS26 (UniProt Q9BYN8), the log2 fold change was -0.004 (inactive).

In the case of MRPS24 (UniProt Q96EL2), the log2 fold change was -0.065 (inactive).

For the target MON1B (UniProt Q7L1V2), the log2 fold change was -0.005 (inactive).

As to OSBP (UniProt P22059), the log2 fold change was 0.015 (inactive).

MINK1 (UniProt Q8N4C8): the log2 fold change is -0.004 (inactive).

Consider MRPS9 (UniProt P82933), for which the log2 fold change is -0.043 (inactive).

Take NR2C2 isoform 2 (UniProt P49116): the log2 fold change was -0.023 (inactive).

Take NUP107 (UniProt P57740): the log2 fold change is 0.1 (inactive).

Regarding PAFAH1B2 (UniProt P68402), the log2 fold change was 0.083 (inactive).

On to MXRA7 (UniProt P84157), for which the log2 fold change was 0.041 (inactive).

NOP53 (UniProt Q9NZM5): the log2 fold change is -0.154 (inactive).

As to MRPS25 (UniProt P82663), the log2 fold change is -0.089 (inactive).

As for MND1 (UniProt Q9BWT6), the log2 fold change is -0.016 (inactive).

On to OTUD6B (UniProt Q8N6M0), for which the log2 fold change is 0.035 (inactive).

Regarding NDUFB8 (UniProt O95169), the log2 fold change was 0.099 (inactive).

Regarding OXSR1 (UniProt O95747), the log2 fold change is 0.037 (inactive).

Regarding NOL7 (UniProt Q9UMY1), the log2 fold change is -0.14 (inactive).

On to MRPL34 (UniProt Q9BQ48), for which the log2 fold change was -0.062 (inactive).

As to MT-ATP6 (UniProt P00846), the log2 fold change was -0.159 (inactive).

Regarding MRPS35 (UniProt P82673), the log2 fold change was -0.063 (inactive).

For the target NECTIN2 (UniProt Q92692), the log2 fold change was 0.016 (inactive).

For NAA38 isoform 2 (UniProt Q9BRA0), the log2 fold change was 0.094 (inactive).

Consider NPC1 (UniProt O15118), for which the log2 fold change is 0.007 (inactive).

With NOSIP (UniProt Q9Y314), the log2 fold change is 0.247 (inactive).

Regarding NDUFB7 (UniProt P17568), the log2 fold change was 0.018 (inactive).

For the target PACS1 (UniProt Q6VY07), the log2 fold change is 0.021 (inactive).
